Out of some 5,500 compounds screened, about 2,000 (36%) were called active. Not shown: some 18% with an inconclusive outcome. Cut-off read from the data, not from the text of the source: active = normalized growth mostly below about 0.91 (no sharp cut-off); inconclusive = no clear call, values can overlap the other calls; inactive = mostly above about 0.92. The list shows a part of the results.
Assay: chemical genetic growth profiling, strain panel (AID 1159580);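 note: tested at 20 µM; growth read once vehicle control cultures reached saturation at 30 °C; 1 = growth at the plate median or of vehicle wells; lower values mean less growth of the strain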
Conditions: S. cerevisiae deletion strains, growth OD

Measured: normalized growth

CCOC(=O)n1ccn(C)c1=S
inactive: locus YAL021C, strain ccr4, active compounds read low 0.987 | locus YAL026C, strain drs2, active compounds read low 0.996 | locus YAL030W, strain snc1, active compounds read low 0.994 | locus YBL061C, strain skt5, active compounds read low 1.01 | locus YBR009C, strain hhf1, active compounds read low 0.946 | locus YBR023C, strain chs3, active compounds read low 1.01 | locus YBR171W, strain sec66, active compounds read low 0.98 | locus YBR231C, strain swc5, active compounds read low 0.984 | locus YBR279W, strain paf1, active compounds read low 1 | locus YCL011C, strain gbp2, active compounds read low 0.997 | locus YCL016C, strain dcc1, active compounds read low 1.03 | locus YCL069W, strain vba3, active compounds read low 0.984 | locus YCR088W, strain abp1, active compounds read low 0.99 | locus YDL005C, strain med2, active compounds read low 0.99 | locus YDL040C, strain nat1, active compounds read low 0.985 | locus YDR001C, strain nth1, active compounds read low 0.982 | locus YDR069C, strain doa4, active compounds read low 0.994 | locus YDR137W, strain rgp1, active compounds read low 0.96 | locus YDR159W, strain sac3, active compounds read low 0.881 | locus YDR195W, strain ref2 0.976 | locus YDR297W, strain sur2, active compounds read low 1 | locus YDR334W, strain swr1, active compounds read low 0.961 | locus YDR335W, strain msn5, active compounds read low 1.01 | locus YDR392W, strain spt3, active compounds read low 0.939 | locus YEL003W, strain gim4, active compounds read low 0.972 | locus YEL037C, strain rad23, active compounds read low 0.974 | locus YEL061C, strain CIN8 (second series), active compounds read low 0.966 | locus YER015W, strain faa2, active compounds read low 0.982 | locus YER016W, strain bim1, active compounds read low 1.06 | locus YER111C, strain swi4, active compounds read low 0.994 | locus YER155C, strain BEM2 (second series), active compounds read low 0.961 | locus YFR010W, strain ubp6, active compounds read low 0.955 | locus YGL167C, strain pmr1, active compounds read low 0.97 | locus YGL173C, strain kem1, active compounds read low 0.975 | locus YGL227W, strain vid30, active compounds read low 0.985 | locus YGL240W, strain doc1, active compounds read low 0.995 | locus YGL253W, strain hxk2, active compounds read low 0.998 | locus YHR013C, strain ard1, active compounds read low 1.02 | locus YHR027C, strain rpn1, active compounds read low 0.997 | locus YHR030C, strain SLT2, active compounds read low 1.02 | locus YHR079C, strain IRE1, active compounds read low 1.01 | locus YHR142W, strain chs7, active compounds read low 1.01 | locus YJL092W, strain hpr5, active compounds read low 0.987 | locus YJL095W, strain BCK1 (second series), active compounds read low 0.99 | locus YJL095W, strain BCK1, active compounds read low 1.01 | locus YJL115W, strain asf1, active compounds read low 0.963 | locus YJL129C, strain trk1, active compounds read low 0.974 | locus YJL154C, strain vps35, active compounds read low 0.977 | locus YJL164C, strain tpk1, active compounds read low 0.979 | locus YJL166W, strain qcr8, active compounds read low 0.986 | locus YJR066W, strain TOR1, active compounds read low 0.988 | locus YKL160W, strain elf1, active compounds read low 1.04 | locus YKR026C, strain gcn3, active compounds read low 0.97 | locus YKR091W, strain srl3, active compounds read low 0.99 | locus YLL001W, strain dnm1, active compounds read low 0.951 | locus YLL026W, active compounds read low 0.986 | locus YLL041C, strain sdh2, active compounds read low 0.988 | locus YLR027C, strain aat2, active compounds read low 0.999 | locus YLR113W, strain HOG1, active compounds read low 0.999 | locus YLR221C, strain rsa3, active compounds read low 0.967 | locus YLR258W, strain gsy2, active compounds read low 1 | locus YLR262C, strain YPT6 (second series), active compounds read low 0.929 | locus YLR320W, strain mms22, active compounds read low 0.931 | locus YLR342W, strain FKS1, active compounds read low 1.01 | locus YLR357W, strain rsc2, active compounds read low 0.99 | locus YLR370C, strain arc18, active compounds read low 0.998 | locus YLR384C, strain iki3, active compounds read low 0.981 | locus YML120C, strain ndi1, active compounds read low 0.974 | locus YMR058W, strain fet3, active compounds read low 0.991 | locus YMR125W, strain sto1, active compounds read low 0.971 | locus YMR129W, active compounds read low 0.979 | locus YMR205C, strain PFK2, active compounds read low 0.983 | locus YMR231W, strain pep5, active compounds read low 0.988 | locus YNL071W, strain lat1, active compounds read low 0.98 | locus YNL183C, strain NPR1, active compounds read low 0.971 | locus YNL209W, strain ssb2, active compounds read low 0.985 | locus YNL248C, strain rpa49, active compounds read low 1.04 | locus YNL322C, strain KRE1 (second series), active compounds read low 1.01 | locus YNR049C, strain mso1, active compounds read low 0.999 | locus YOR001W, strain rrp6, active compounds read low 0.949 | locus YOR070C, strain gyp1, active compounds read low 1.01 | locus YOR080W, strain dia2, active compounds read low 0.998 | locus YOR083W, strain WHI5, active compounds read low 1.01 | locus YOR106W, strain vam3, active compounds read low 1.02 | locus YOR231W, strain MKK1, active compounds read low 1.02 | locus YOR265W, strain rbl2, active compounds read low 0.988 | locus YOR270C, strain vph1, active compounds read low 1.02 | locus YOR290C, strain snf2, active compounds read low 1.05 | locus YPL051W, strain arl3, active compounds read low 1.06 | locus YPL078C, strain atp4, active compounds read low 1.05 | locus YPL106C, strain sse1, active compounds read low 1.04 | locus YPL240C, strain hsp82, active compounds read low 0.994 | locus YPL256C, strain CLN2, active compounds read low 0.98
